# Screening results deposited in PubChem BioAssay by several laboratories.
# Shown are actives, neighbours in structure and some others; about 0.96% of the full set was active somewhere.
# DAGLB inh: DAGLB lipase inhibitors, primary screen, biochemical, fluorescence, HTS. Diacylglycerol lipase-beta (Homo sapiens), Q8NCG7. 340,000 compounds, 0.059% hits. AID 504411, 2011. HEK293T DAGLB membrane lysate, EnzChek fluorogenic substrate. inhibition, % at 5.17 µM; in the data active = inhibition above about 34%;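 note: 0% = enzyme with vehicle and 100% = wells lacking enzyme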
# HDAC3 inh: HDAC3 deacetylase inhibitors, primary screen, biochemical, fluorescence, cell-free homogeneous; AID 2718, 2010; 320,000 compounds, 0.15% hits; recombinant HDAC3, fluorogenic peptide/trypsin coupled; inhibition, % at 8.3 µM; Histone deacetylase 3 (Homo sapiens), O15379; in the data active = inhibition above about 26%, passing the limit was not always enough
# Target sequence (O15379 whole entry, looked up): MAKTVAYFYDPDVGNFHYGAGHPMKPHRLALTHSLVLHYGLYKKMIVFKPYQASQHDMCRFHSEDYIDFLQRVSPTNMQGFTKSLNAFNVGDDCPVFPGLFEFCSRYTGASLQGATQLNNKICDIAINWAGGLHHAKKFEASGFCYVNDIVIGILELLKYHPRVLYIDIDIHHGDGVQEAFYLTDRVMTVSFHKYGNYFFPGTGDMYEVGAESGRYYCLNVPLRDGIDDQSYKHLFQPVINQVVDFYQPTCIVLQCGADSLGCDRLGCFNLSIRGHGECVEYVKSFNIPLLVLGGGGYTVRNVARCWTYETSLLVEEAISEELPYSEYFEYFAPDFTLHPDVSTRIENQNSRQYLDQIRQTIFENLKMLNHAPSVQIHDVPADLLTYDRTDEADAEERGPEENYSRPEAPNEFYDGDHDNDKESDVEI
# beta cell repl: inducers of MIN6 beta-cell proliferation, primary screen, ATP luminescence, uHTS; 330,000 compounds, 0.29% hits; proliferation, % at 10 µM; MIN6 cells proliferation, ATPlite luminescence, 48 h; cells starved in 0.2% serum; 100% = growth in 10% serum;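 active = compounds whose signal lies at least 3.5 SD above the mean of all wells on their plate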;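 note: 0% = DMSO-treated cells in low-serum medium and 100% = 10% serum control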
# Rtt109 Vps75: inhibitors of C. albicans Rtt109/Vps75 HAT, primary screen, biochemical, ThioGlo CoA-SH fluorescence, plate reader; 330,000 compounds, 0.16% hits; purified Rtt109/Vps75, 4 h; Histone acetyltransferase RTT109 (Candida albicans (strain SC5314 / ATCC MYA-2876)), …; inhibition, % at 34.9 µM; AID 540336, 2011;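 active = inhibition of at least 50% in every replicate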
# V-ATPase pH: regulators of yeast V-ATPase proton pumping, primary screen, pHLuorin cytosolic pH fluorescence. 350,000 compounds, 0.37% hits. S. cerevisiae. response, % at 10 µM; in the data active = response mostly above about 7.3%, no sharp cut-off; inactive = mostly below about 5.4%; note: actives read high
# DAGLB confirm: DAGLB lipase inhibitors, retest, confirmation, biochemical, fluorescence, HEK293T membranes; shares compounds with DAGLB inh; inhibition, % at 5.17 µM; 190 compounds, 73% hits; AID 504445, 2011; HEK293T DAGLB membrane lysate, EnzChek fluorogenic substrate;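 active = mean inhibition over triplicate wells above a set limit taken from the primary lipase screen, cut at about 34% in these data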;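 note: 0% = DAGLB with DMSO and 100% = wells lacking DAGLB enzyme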
# * = called active by the depositor; / = no result given.
SMILES,DAGLB inh,HDAC3 inh,beta cell repl,Rtt109 Vps75,V-ATPase pH,DAGLB confirm
Cc1ccc(S(=O)(=O)N2C[C@H]3n4c(=O)ccc(=O)n4C[C@H](OC(=O)NCC4CCCCC4)[C@@]3(O)C2)cc1,8,/,/,/,0,/
Nc1nc(-c2ccccc2)c(N=Nc2cccnc2)s1,51*,8,-3,-7,-1,50*
O=[N+]([O-])c1ccc(N2CCN(c3ccc(F)cc3)CC2)cc1,55*,6,3,9,1,99*
O=C(CN1CCCCC1)N1CCCc2c1c(=O)oc1ccc(OCc3ccccc3)cc21,-2,-10,-5,14,-1,/
O=C1CCc2ccccc2N1,0,/,-4,2,2,/
COc1cc(O)c(CCO)c2c1C(=O)C[C@@H](C)O2,-3,-3,0,1,0,/
O=C(O)c1ccccc1NS(=O)(=O)c1ccc(N/N=C/c2cccc(O)c2O)c([N+](=O)[O-])c1,42*,/,/,-2,1,53*
Cc1ccccc1NC1=C(Cl)C(=O)OC1OC(=O)c1ccco1 (stereo not given),36*,12,-5,4,2,31
CCOc1cc(/C=C2\N=C(SCC)SC2=O)cc([N+](=O)[O-])c1OC(C)=O,50*,-6,-4,8,1,37*
Brc1ccc(N/N=C(/N=Nc2nn[nH]n2)c2ccccc2)cc1,46*,12,-7,16,0,78*
O=C(CC(NCc1ccccn1)C(=O)O)Nc1ccccc1Cl (stereo not given),1,-4,0,7,3,/
CC(C)Cn1c(=O)c2sccc2n2c(CCCC(=O)NC3CCN(Cc4ccccc4)CC3)nnc12,-5,2,0,-6,-4,/
O=C1c2ccccc2C(=O)c2c(O)c(O)cc(O)c21,37*,/,-2,11,1,28
C#CCOCCOCCOCCNc1nc(N2CCN(C(=O)CCCCCCCCCCNC(=O)[C@H]([C@@H](C)CC)n3cc(CCCCCN)nn3)CC2)nc(N2CCN(C(=O)CCCCCCCCCCNC(=O)[C@@H]([C@H](C)O)n3cc(C)nn3)CC2)n1,-3,4,-8,26,0,/
CN(C)c1ccc(N=Nc2ccc(S(N)(=O)=O)cc2)cc1,39*,-10,-3,4,-2,39*
Cc1nn(-c2ccccc2)c(N)c1N=Nc1cccnc1,0,0,-3,3,-1,/
O=C(c1ccco1)N1CCN(S(=O)(=O)/C=C/c2ccccc2)CC1,1,4,-1,-1,-1,/
COC(=O)Cc1csc(NC(=O)CSc2nncn2C)n1,/,1,-2,/,/,/
CN(C)c1ccc(/C=C/c2ccc3c4ccccc4ccc3[n+]2-c2ccccc2)cc1,35*,/,/,64*,-2,61*
CCCN1C(=O)/C(=C2/C=Cc3ccccc3N2CC)SC1=S,54*,-5,1,1,-1,73*
O=C(O)c1cc(S(=O)(=O)Nc2cc(Cl)ccc2Oc2ccccc2)ccc1O,39*,/,-4,-7,-3,38*
CCOc1ccc(Nc2nnc(SCc3nc4ccccc4c(=O)[nH]3)s2)cc1,60*,4,-1,-2,-3,74*
COc1ccc(C(=O)Cn2c(NCCCO)nc3ccccc32)cc1OC,-1,-1,1,5,0,/
O=C1C(NS(=O)(=O)c2cccs2)=C(N2CCN(c3cccc(Cl)c3)CC2)C(=O)c2ccccc21,41*,-12,-5,0,/,42*
Cc1cc(C)c(C)c(S(=O)(=O)N2CCSCC2)c1C,-6,1,0,-19,-2,/
Cc1ccc(-n2c(O)c(/C=N/Nc3ccc(S(=O)(=O)N4CCOCC4)cc3[N+](=O)[O-])c3ccccc3c2=O)c(C)c1,35*,2,-5,5,-3,46*
CCN(CC)CCNCC(=O)N1c2ccccc2CCc2ccc(NC(=O)OC)cc21,2,1,-2,12,-5,/
CCOc1cc(C(=O)Nc2ccccc2N2CCOCC2)ccc1OCC(=O)N1CCOCC1,0,3,-3,-1,3,/
